Legend:
Test in all cases: PBM binding z-score (relative to random genomic background probes); higher = stronger binding; sequences stand for … in GC…GCGATTGACAGCGTAGAATGAAGG
[1] = tested on: FXR:RXRa (NR concentration 270 nM, RXRa partner concentration 90 nM)
How it was run: (§1)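 Scanned fluorescence from custom Agilent 4×180K protein-binding microarrays was regression-normalized. Binding z-scores use random background probes as reference. Ligand-free nuclear receptor dimers were incubated on the arrays for 1 h and detected with antibodies against each partner (one per run).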

[2] = tested on: LXRa:RXRa (NR concentration 270 nM, RXRa partner concentration 90 nM)
How it was run: as §1

[3] = tested on: LXRa homodimer (NR concentration 270 nM)
How it was run: as §1

[4] = tested on: LXRb:RXRa (NR concentration 270 nM, RXRa partner concentration 90 nM)
How it was run: as §1

[5] = tested on: LXRb homodimer (NR concentration 270 nM)
How it was run: as §1

[6] = tested on: PPARa:RXRa (NR concentration 270 nM, RXRa partner concentration 90 nM)
How it was run: as §1

[7] = tested on: PPARg:RXRa (NR concentration 180 nM, RXRa partner concentration 90 nM)
How it was run: as §1

[8] = tested on: PPARg:RXRa 270nM:90nM, anti-RXR (NR concentration 270 nM, RXRa partner concentration 90 nM)
How it was run: as §1

[9] = tested on: PPARg:RXRa 30nM:10nM, anti-RXR (NR concentration 30 nM, RXRa partner concentration 10 nM)
How it was run: as §1

[10] = tested on: PPARg:RXRa 90nM:30nM, anti-RXR (NR concentration 90 nM, RXRa partner concentration 30 nM)
How it was run: as §1

[11] = tested on: PPARg:RXRa DBDmut IVT, anti-RXR (DBD mutation: RXRa K156A/R161A, NR concentration 270 nM, RXRa partner concentration 90 nM)
How it was run: as §1

[12] = tested on: PPARg:RXRa IVT, anti-PPARg (NR concentration 270 nM, RXRa partner concentration 90 nM)
How it was run: as §1

[13] = tested on: PPARg DBDmut:RXRa IVT, anti-PPARg (DBD mutation: PPARg1 K132A/R137A, NR concentration 270 nM, RXRa partner concentration 90 nM)
How it was run: as §1

[14] = tested on: PPARg DBDmut IVT, anti-PPARg (DBD mutation: PPARg1 K132A/R137A, NR concentration 270 nM)
How it was run: as §1

[15] = tested on: PPARg homodimer (NR concentration 180 nM)
How it was run: as §1

[16] = tested on: PXR:RXRa (NR concentration 270 nM, RXRa partner concentration 90 nM)
How it was run: as §1

[17] = tested on: PXR homodimer (NR concentration 270 nM)
How it was run: as §1

[18] = tested on: RARa:RXR (NR concentration 270 nM, RXRa partner concentration 90 nM)
How it was run: as §1

[19] = tested on: RARa homodimer (NR concentration 270 nM)
How it was run: as §1

[20] = tested on: RARb:RXRa (NR concentration 270 nM, RXRa partner concentration 90 nM)
How it was run: as §1

Row | Sequence | PBM binding z-score [1] | PBM binding z-score [2] | PBM binding z-score [3] | PBM binding z-score [4] | PBM binding z-score [5] | PBM binding z-score [6] | PBM binding z-score [7] | PBM binding z-score [8] | PBM binding z-score [9] | PBM binding z-score [10] | PBM binding z-score [11] | PBM binding z-score [12] | PBM binding z-score [13] | PBM binding z-score [14] | PBM binding z-score [15] | PBM binding z-score [16] | PBM binding z-score [17] | PBM binding z-score [18] | PBM binding z-score [19] | PBM binding z-score [20]
1 | AGTCAAAGTTCATCGAGGTAACGTAAGATATGCT | 6.65 | 6 | 4.5 | 3.72 | 1.07 | 5.27 | 6.71 | 6.39 | 3.74 | 5.59 | 0.275 | 3.44 | 1.15 | 1.15 | 2.53 | 5.38 | 9.82 | 3.97 | 0.864 | 5.07
2 | TCAGACAGGTGAAGGTTACTCAGGTACGCAGTCG | 1.24 | 3.55 | 0.607 | 2.38 | 0.0683 | 1.81 | 1.06 | 2.39 | 3.71 | 2.81 | 2.66 | 1.5 | 0.0117 | 0.759 | 1.02 | 1.38 | 0.43 | 1.55 | 0.589 | 1.83
3 | CCAGACAGGTGAAAGGTAACTCATTCTGGTACGC | 0.79 | 0.853 | 0.0278 | 1.09 | -0.276 | 3.51 | 5.48 | 6.19 | 3.72 | 6.34 | 2.34 | 3.01 | -0.114 | -0.175 | 1.3 | 1.12 | 0.37 | 2.12 | 1.09 | 1.4
4 | TCGAGTAGGTTACCAATGGGGCATCCAGCTTTCT | -0.0343 | 1.12 | -0.623 | 0.546 | -1.16 | 1.27 | 0.366 | 1.12 | 1.25 | 1.19 | 3.43 | 2.56 | -0.589 | -0.544 | -0.353 | -0.193 | -0.691 | 0.352 | -1.07 | 1.03
5 | TCATATAGGTACAAGGTGAAAGTCGGTGTGGTAA | 0.883 | 1.08 | 0.335 | 1.18 | 0.0749 | 3.3 | 4.66 | 5.75 | 5.85 | 6.21 | 3.23 | 2.75 | 0.878 | 0.815 | 1.21 | 0.845 | 0.358 | 1.25 | 1.19 | 1.12
6 | CCTGCTTGGTCAATGGTCAGCTAAAGCAGCTCGC | -0.266 | -0.183 | -0.536 | -0.566 | -0.491 | -0.243 | -0.553 | 0.82 | -0.904 | 0.17 | 0.434 | -0.107 | -1.05 | -0.884 | 0.138 | -0.296 | -0.881 | 0.00711 | -0.943 | 1.01
7 | CGTCGAAGGTCAGAGAGGTCAGTGAATGCCGAGT | 6.25 | 5.11 | 3.28 | 4.34 | 0.365 | 4.79 | 3.57 | 4.39 | 1.28 | 3.06 | 2.6 | 3.03 | -0.434 | -0.601 | 6.33 | 6.06 | 11.6 | 5.68 | 3.9 | 5.05
8 | TCATATAGGTAAAACAGGTGAAAGTCGGCATCTA | 1.42 | 1.1 | 0.257 | 1.01 | 0.235 | 1.82 | 1.12 | 2.64 | 4.06 | 3.67 | 3.88 | 2.77 | 0.289 | 1.07 | 1.06 | 0.972 | 0.0725 | 1.62 | 1.05 | 0.579
9 | CCTTACGGGTCACTCCAGGTTATGGCATCGGAGT | 4.99 | 7.21 | 1.54 | 4.4 | -0.0375 | 4.24 | 3.15 | 3.76 | 0.907 | 2.67 | 2.6 | 3.76 | -0.451 | -0.505 | 1.71 | 4.55 | 0.182 | 3.46 | 0.437 | 3.78
10 | TTACCAAGGTAAGCTGAGGTCGTTGATCCAACTC | 0.46 | 2.12 | -0.287 | 0.881 | -0.769 | 1.3 | -0.244 | 0.0724 | -0.421 | -0.31 | -0.0286 | 0.407 | -0.293 | -0.159 | -0.361 | 3.52 | 0.144 | 1.9 | -1.52 | 0.571
11 | TCATCTAGGTAAACAGGTGAAAGTCCGTAAGTTA | 1.02 | 0.956 | 0.17 | 1.04 | 0.174 | 2.4 | 3.14 | 3.94 | 3.92 | 3.86 | 4.8 | 5.11 | 1.31 | 1.14 | 0.609 | 0.409 | 0.487 | 0.888 | 0.849 | 0.534
12 | AGAACGAGGGCAATTAGTTGATAGCACGGGTGGC | 0.559 | 0.389 | -0.309 | 0.306 | -0.23 | 1.64 | 1.31 | 0.81 | -0.134 | 0.104 | 3.45 | 2.65 | 0.442 | -0.255 | 0.218 | 0.729 | 1.02 | 0.412 | 0.215 | 2.06
13 | CCTGCTAGGTCATGGTCAGCTAATCTACAGTATG | 3.81 | 2.6 | 0.19 | 1.83 | -0.244 | 3.52 | 2.37 | 2.98 | 0.934 | 1.97 | 4.5 | 4.22 | 0.0201 | 0.284 | 0.79 | 1.41 | 0.115 | 2.34 | 0.369 | 3.95
14 | CTCGAAAGGTCGTGCTCAGGTGATTATACCAAAC | 4.98 | 4.19 | 0.561 | 3.64 | 0.429 | 4.83 | 2.63 | 3.52 | 0.939 | 2.35 | 0.733 | 1.72 | 1.57 | 0.403 | 2.1 | 3.55 | 0.276 | 4.32 | 0.268 | 3.86

From the supplement of paper PMC6555819
